Laboratory results reported in the supplement of paper PMC9694430.
Values joined by “and” are separate entries in the source; they are usually repeats but may differ in a detail not shown here. Identical values can stand only once. Counter-ions that a name gives are not always drawn.

The compounds below were run on LOC_OS02G45750-cb003 (assay: thermal shift delta Tm vs DMSO control; higher = stronger stabilization (binding)). Settings: 12.5 µM; protein concentration 2 µM.
Summary of the method: (§1)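 Compounds dissolved in DMSO were added to purified rice kinase domain constructs, which had been expressed in E. coli, for differential scanning fluorimetry. Each well held 19.5 μl of 2 μM kinase in 100 mM potassium phosphate pH 7.5, 150 mM NaCl, 10% glycerol and 5 × SYPRO Orange. Fluorescence was followed from 25°C to 95°C at a rate of 0.05°C/s. Shifts in Boltzmann-fitted melting temperature are triplicate means relative to DMSO-only protein.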
`Cc1cnc(-c2cnc(NCCNc3ccc(C#N)cn3)nc2-c2ccc(Cl)cc2Cl)[nH]1` was tested, and the “thermal shift delta Tm” value was 1.15 °C and 1.22 °C.
With `CCN(CC)CCCCNc1ncc2cc(-c3cc(OC)cc(OC)c3)c(NC(=O)NC(C)(C)C)nc2n1` the “thermal shift delta Tm” value was 1.08 °C.
In the case of `Cn1cc(-c2ccc3nnc(C(F)(F)c4ccc5ncccc5c4)n3n2)cn1`, the “thermal shift delta Tm” value is reported as 0.26 °C.
`O=C(c1ccc(/C=C/c2n[nH]c3ccccc23)cc1)N1CCNCC1` was tested, and the “thermal shift delta Tm” value was 14 °C.
For `CN(C)C[C@@H]1CCn2cc(c3ccccc32)C2=C(C(=O)NC2=O)c2cn(c3ccccc23)CCO1`, the “thermal shift delta Tm” value was -0.25 °C.
With `CC1=C(C(=O)Nc2ccc3[nH]ncc3c2)C(c2ccc(F)cc2)NC(=O)N1` (stereo unspecified) the “thermal shift delta Tm” value was 0.98 °C.
`CCc1cc(Nc2nccc(-c3c(-c4ccc(OC)c(C(=O)Nc5c(F)cccc5F)c4)nc4ccccn34)n2)c(OC)cc1N1CCC(N2CCN(S(C)(=O)=O)CC2)CC1` was tested, and the “thermal shift delta Tm” value was -0.02 °C.
In the case of `CNS(=O)(=O)Nc1nccc(Cc2c(C)c3ccc(Oc4ncccn4)cc3oc2=O)c1F`, the “thermal shift delta Tm” value is reported as 0.52 °C.
With `CCn1c(=O)c(-c2cc[nH]n2)cc2c(C)nc(N)nc21` the “thermal shift delta Tm” value was 0.15 °C.
For `COc1cc(F)c(F)c(Nc2ccc(I)cc2F)c1NS(=O)(=O)C1(C[C@H](O)CO)CC1` [Refametinib (RDEA119, Bay 86-9766)], the “thermal shift delta Tm” value was 0.64 °C.
For `Cc1cc(C(=O)NOCCO)c(Nc2ccc(I)cc2F)n(C)c1=O`, the “thermal shift delta Tm” value was -0.39 °C.
`O=C(c1cccc(Cl)c1F)N1CCN(Cc2cccc(Nc3nccs3)n2)CC1` was tested, and the “thermal shift delta Tm” value was 0.38 °C.
`CC(C)n1nc(-c2ccc3oc(N)nc3c2)c2c(N)ncnc21` was tested, and the “thermal shift delta Tm” value was 6.62 °C.
With `C=CC(=O)Nc1cccc(Sc2nc(Nc3ccc(N4CCN(C)CC4)cc3)ncc2Cl)c1` the “thermal shift delta Tm” value was 1.15 °C.
`CC(C)n1ncnc1-c1cn2c(n1)-c1ccc(O[C@@H](C)C(N)=O)cc1OCC2` was tested, and the “thermal shift delta Tm” value was 0.39 °C.
`Cc1ccc(NC(=O)c2ccc(CN3CCN(C)CC3)cc2)cc1Nc1nccc(-c2cccnc2)n1` [Imatinib (STI571)] was tested, and the “thermal shift delta Tm” value was 1.17 °C.
With `CCN(CC)CCCC(C)Nc1nc(C)cc(Nc2ccc3nc(C)cc(N)c3c2)n1` (stereo unspecified) the “thermal shift delta Tm” value was 1.05 °C.
In the case of `Cn1c(Nc2ccc(C(F)(F)F)cc2)nc2cc(Oc3ccnc(-c4ncc(C(F)(F)F)[nH]4)c3)ccc21`, the “thermal shift delta Tm” value is reported as 2.26 °C.
For `Cc1c(NC(=O)c2ccc(C(C)(C)C)cc2)cccc1-c1cn(C)c(=O)c(Nc2ccc(C(=O)N3CCOCC3)cc2)n1`, the “thermal shift delta Tm” value was 1.07 °C.
For `CNC(=O)c1cccc(-c2ccc3c(N4CCOC[C@@H]4C)nc(N4CCOC[C@@H]4C)nc3n2)c1` [Vistusertib (AZD2014)], the “thermal shift delta Tm” value was 0.21 °C.
`CCS(=O)(=O)c1cccc(-c2cc(C(=O)NC3CCN(C)CC3)c(C)c3[nH]c4ncc(C)cc4c23)c1` was tested, and the “thermal shift delta Tm” value was 5.63 °C.
In the case of `CCCCNc1ncc(C(=O)NCc2ccc(-n3ccnc3)cc2)c(NC2CCC(O)CC2)n1` (stereo unspecified), the “thermal shift delta Tm” value is reported as 12.4 °C.
In the case of `C=C(C)[C@@H]1CC[C@]2(C)CC[C@]3(C)[C@H](CC[C@@H]4[C@@]5(C)CC[C@H](O)C(C)(C)[C@@H]5CC[C@]43C)[C@@H]12` [Lupeol], the “thermal shift delta Tm” value is reported as 1.07 °C.
With `O=C(O[C@@H]1Cc2c(O)cc(O)cc2O[C@@H]1c1cc(O)c(O)c(O)c1)c1cc(O)c(O)c(O)c1` [(-)-Epigallocatechin Gallate] the “thermal shift delta Tm” value was -1.81 °C.
For `CC[C@H](CO)Nc1nc(NCc2ccccc2)c2ncn(C(C)C)c2n1` [Roscovitine (Seliciclib,CYC202)], the “thermal shift delta Tm” value was 0.1 °C.
For `COc1ccc([C@@H]2OC[C@H]3[C@@H]2CO[C@@H]3c2ccc(O[C@@H]3O[C@H](CO)[C@@H](O)[C@H](O)[C@H]3O)c(OC)c2)cc1OC` [Forsythin], the “thermal shift delta Tm” value was 0.82 °C.
`COc1cc2c(Oc3ccc(NC(=O)C4(C(=O)Nc5ccc(F)cc5)CC4)cc3F)ccnc2cc1OCCCN1CCOCC1` was tested, and the “thermal shift delta Tm” value was 3.41 °C.
With `N#Cc1c(NC(=O)c2cccc3ccccc23)sc2c1CCCC2` [JNK Inhibitor IX] the “thermal shift delta Tm” value was 0.59 °C.
`C#Cc1cccc(Nc2ncnc3cc4c(cc23)OCCOCCOCCO4)c1` [Icotinib] was tested, and the “thermal shift delta Tm” value was 3.3 °C.
With `CN1CCN(Cc2ccc(NC(=O)Nc3ccc(Oc4ccnc(N)n4)cc3)cc2C(F)(F)F)CC1` the “thermal shift delta Tm” value was 5.22 °C.
In the case of `N[C@@H]1CCCN(c2c(/C=C3\SC(=O)NC3=O)cccc2-c2ccccc2)C1`, the “thermal shift delta Tm” value is reported as 0.09 °C.
`Cc1c[nH]c(/C=C2\C(=O)Nc3ccccc32)c1CCC(=O)O` was tested, and the “thermal shift delta Tm” value was 2.76 °C.
With `N=C(N)NC(=N)NCCc1ccccc1` [Phenformin HCl] the “thermal shift delta Tm” value was 0.17 °C.
`Cc1cc(C)c(/C=C2\C(=O)Nc3ccccc32)[nH]1` [Semaxanib (SU5416)] was tested, and the “thermal shift delta Tm” value was 0 °C.
With `Nc1nc(N)c2nc(-c3cccc(O)c3)c(-c3cccc(O)c3)nc2n1` the “thermal shift delta Tm” value was 0.83 °C.
With `COc1cc(Nc2ncc3c(n2)-c2ccc(Cl)cc2C(c2c(F)cccc2OC)=NC3)ccc1C(=O)O` [Alisertib (MLN8237)] the “thermal shift delta Tm” value was 2.28 °C.
With `O=C(Nc1cccnc1)c1cc(-c2ccnc(F)c2)ccc1OCc1ccccc1` the “thermal shift delta Tm” value was 1.01 °C.
In the case of `Nc1ncnc2n[nH]c(Nc3ccc(F)cc3)c12`, the “thermal shift delta Tm” value is reported as 4.8 °C.

The compounds below were run on LOC_OS02G54510-cb004 in the same assay as above. Settings: 12.5 µM; protein concentration 2 µM.
Summary of the method: as §1
`Cc1cnc(-c2cnc(NCCNc3ccc(C#N)cn3)nc2-c2ccc(Cl)cc2Cl)[nH]1` was tested, and the “thermal shift delta Tm” value was 0.15 °C and -0.03 °C.
With `CCN(CC)CCCCNc1ncc2cc(-c3cc(OC)cc(OC)c3)c(NC(=O)NC(C)(C)C)nc2n1` the “thermal shift delta Tm” value was 0.28 °C.
In the case of `Cn1cc(-c2ccc3nnc(C(F)(F)c4ccc5ncccc5c4)n3n2)cn1`, the “thermal shift delta Tm” value is reported as -0.14 °C.
For `O=C(c1ccc(/C=C/c2n[nH]c3ccccc23)cc1)N1CCNCC1`, the “thermal shift delta Tm” value was 0.61 °C.
In the case of `CN(C)C[C@@H]1CCn2cc(c3ccccc32)C2=C(C(=O)NC2=O)c2cn(c3ccccc23)CCO1`, the “thermal shift delta Tm” value is reported as 0.16 °C.
With `CC1=C(C(=O)Nc2ccc3[nH]ncc3c2)C(c2ccc(F)cc2)NC(=O)N1` (stereo unspecified) the “thermal shift delta Tm” value was 0.18 °C.
For `CCc1cc(Nc2nccc(-c3c(-c4ccc(OC)c(C(=O)Nc5c(F)cccc5F)c4)nc4ccccn34)n2)c(OC)cc1N1CCC(N2CCN(S(C)(=O)=O)CC2)CC1`, the “thermal shift delta Tm” value was 0.08 °C.
With `CNS(=O)(=O)Nc1nccc(Cc2c(C)c3ccc(Oc4ncccn4)cc3oc2=O)c1F` the “thermal shift delta Tm” value was -0.03 °C.
`CCn1c(=O)c(-c2cc[nH]n2)cc2c(C)nc(N)nc21` was tested, and the “thermal shift delta Tm” value was 0.22 °C.
In the case of `COc1cc(F)c(F)c(Nc2ccc(I)cc2F)c1NS(=O)(=O)C1(C[C@H](O)CO)CC1` [Refametinib (RDEA119, Bay 86-9766)], the “thermal shift delta Tm” value is reported as 0.25 °C.
For `Cc1cc(C(=O)NOCCO)c(Nc2ccc(I)cc2F)n(C)c1=O`, the “thermal shift delta Tm” value was 0.03 °C.
`O=C(c1cccc(Cl)c1F)N1CCN(Cc2cccc(Nc3nccs3)n2)CC1` was tested, and the “thermal shift delta Tm” value was 0.15 °C.
In the case of `CC(C)n1nc(-c2ccc3oc(N)nc3c2)c2c(N)ncnc21`, the “thermal shift delta Tm” value is reported as 0.93 °C.
With `C=CC(=O)Nc1cccc(Sc2nc(Nc3ccc(N4CCN(C)CC4)cc3)ncc2Cl)c1` the “thermal shift delta Tm” value was 0.86 °C.
With `CC(C)n1ncnc1-c1cn2c(n1)-c1ccc(O[C@@H](C)C(N)=O)cc1OCC2` the “thermal shift delta Tm” value was 0.04 °C.
For `Cc1ccc(NC(=O)c2ccc(CN3CCN(C)CC3)cc2)cc1Nc1nccc(-c2cccnc2)n1` [Imatinib (STI571)], the “thermal shift delta Tm” value was 0.22 °C.
For `CCN(CC)CCCC(C)Nc1nc(C)cc(Nc2ccc3nc(C)cc(N)c3c2)n1` (stereo unspecified), the “thermal shift delta Tm” value was 0.18 °C.
For `Cn1c(Nc2ccc(C(F)(F)F)cc2)nc2cc(Oc3ccnc(-c4ncc(C(F)(F)F)[nH]4)c3)ccc21`, the “thermal shift delta Tm” value was 2.15 °C.
For `Cc1c(NC(=O)c2ccc(C(C)(C)C)cc2)cccc1-c1cn(C)c(=O)c(Nc2ccc(C(=O)N3CCOCC3)cc2)n1`, the “thermal shift delta Tm” value was 0.28 °C.
In the case of `CNC(=O)c1cccc(-c2ccc3c(N4CCOC[C@@H]4C)nc(N4CCOC[C@@H]4C)nc3n2)c1` [Vistusertib (AZD2014)], the “thermal shift delta Tm” value is reported as 0.04 °C.
In the case of `CCS(=O)(=O)c1cccc(-c2cc(C(=O)NC3CCN(C)CC3)c(C)c3[nH]c4ncc(C)cc4c23)c1`, the “thermal shift delta Tm” value is reported as 2.03 °C.
In the case of `CCCCNc1ncc(C(=O)NCc2ccc(-n3ccnc3)cc2)c(NC2CCC(O)CC2)n1` (stereo unspecified), the “thermal shift delta Tm” value is reported as 0.46 °C.
With `C=C(C)[C@@H]1CC[C@]2(C)CC[C@]3(C)[C@H](CC[C@@H]4[C@@]5(C)CC[C@H](O)C(C)(C)[C@@H]5CC[C@]43C)[C@@H]12` [Lupeol] the “thermal shift delta Tm” value was 0.49 °C.
`O=C(O[C@@H]1Cc2c(O)cc(O)cc2O[C@@H]1c1cc(O)c(O)c(O)c1)c1cc(O)c(O)c(O)c1` [(-)-Epigallocatechin Gallate] was tested, and the “thermal shift delta Tm” value was -0.12 °C.
In the case of `CC[C@H](CO)Nc1nc(NCc2ccccc2)c2ncn(C(C)C)c2n1` [Roscovitine (Seliciclib,CYC202)], the “thermal shift delta Tm” value is reported as 0.11 °C.
With `COc1ccc([C@@H]2OC[C@H]3[C@@H]2CO[C@@H]3c2ccc(O[C@@H]3O[C@H](CO)[C@@H](O)[C@H](O)[C@H]3O)c(OC)c2)cc1OC` [Forsythin] the “thermal shift delta Tm” value was -0.05 °C.
For `COc1cc2c(Oc3ccc(NC(=O)C4(C(=O)Nc5ccc(F)cc5)CC4)cc3F)ccnc2cc1OCCCN1CCOCC1`, the “thermal shift delta Tm” value was 2.08 °C.
With `N#Cc1c(NC(=O)c2cccc3ccccc23)sc2c1CCCC2` [JNK Inhibitor IX] the “thermal shift delta Tm” value was -0.12 °C.
In the case of `C#Cc1cccc(Nc2ncnc3cc4c(cc23)OCCOCCOCCO4)c1` [Icotinib], the “thermal shift delta Tm” value is reported as 0.13 °C.
`CN1CCN(Cc2ccc(NC(=O)Nc3ccc(Oc4ccnc(N)n4)cc3)cc2C(F)(F)F)CC1` was tested, and the “thermal shift delta Tm” value was 7.6 °C.
In the case of `N[C@@H]1CCCN(c2c(/C=C3\SC(=O)NC3=O)cccc2-c2ccccc2)C1`, the “thermal shift delta Tm” value is reported as -0.11 °C.
In the case of `Cc1c[nH]c(/C=C2\C(=O)Nc3ccccc32)c1CCC(=O)O`, the “thermal shift delta Tm” value is reported as 0.94 °C.
With `N=C(N)NC(=N)NCCc1ccccc1` [Phenformin HCl] the “thermal shift delta Tm” value was -0.29 °C.
For `Cc1cc(C)c(/C=C2\C(=O)Nc3ccccc32)[nH]1` [Semaxanib (SU5416)], the “thermal shift delta Tm” value was 0.58 °C.
For `Nc1nc(N)c2nc(-c3cccc(O)c3)c(-c3cccc(O)c3)nc2n1`, the “thermal shift delta Tm” value was 0.31 °C.
In the case of `COc1cc(Nc2ncc3c(n2)-c2ccc(Cl)cc2C(c2c(F)cccc2OC)=NC3)ccc1C(=O)O` [Alisertib (MLN8237)], the “thermal shift delta Tm” value is reported as 4.54 °C.
With `O=C(Nc1cccnc1)c1cc(-c2ccnc(F)c2)ccc1OCc1ccccc1` the “thermal shift delta Tm” value was 0.22 °C.
For `Nc1ncnc2n[nH]c(Nc3ccc(F)cc3)c12`, the “thermal shift delta Tm” value was 0.26 °C.
